IL1B secr inh: blocks inflammasome-driven IL-1 beta release | THP-1 LPS/ATP IL-1B secretion, AlphaLISA, 16 h; active compounds read low | activity change, % at 57.5 µM | actives 4.7% (n = 360,000) | AID 743279; in the data active = activity change below about -50%; inconclusive = mostly about -30% to -49%
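Secreted IL-1B measured by AlphaLISA bead assay after 16 h compound exposure of THP-1 cells; compounds (final up to 57.5 uM) added 1 h before LPS (250 ng/mL) and ATP (1.25 mM) stimulation; lower signal means less secretion.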
Vif-APOBEC3G blk: Vif-A3G binding inhibition | Q9HC16 | HeLa A3G-eYFP + Vif (tagged APOBEC3G with the HIV-1 protein that degrades it), YFP fluorescence, overnight | Potency, µM (top dose mostly 46.1 µM), most hits filed as inhibitors | actives 0.076% (n = 410,000) | AID 602310; also: nearly all actives have a fitted effect of over 60% in size
Target sequence (Q9HC16 whole entry, looked up): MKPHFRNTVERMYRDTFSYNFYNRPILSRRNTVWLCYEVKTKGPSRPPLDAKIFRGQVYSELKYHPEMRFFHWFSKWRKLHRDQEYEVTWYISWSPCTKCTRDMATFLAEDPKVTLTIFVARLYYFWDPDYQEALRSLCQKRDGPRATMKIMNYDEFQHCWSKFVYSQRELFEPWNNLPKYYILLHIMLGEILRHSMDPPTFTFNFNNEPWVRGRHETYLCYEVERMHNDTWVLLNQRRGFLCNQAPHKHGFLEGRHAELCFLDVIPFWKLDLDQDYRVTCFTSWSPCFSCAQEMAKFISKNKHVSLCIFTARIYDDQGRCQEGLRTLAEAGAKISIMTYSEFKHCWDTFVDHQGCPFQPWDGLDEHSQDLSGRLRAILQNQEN
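Read-out is eYFP fluorescence (Ex 488/Em 500-530) from Vif-expressing HeLa A3G-eYFP cells; more signal means A3G escaped Vif-mediated degradation. Cells plated overnight, compound pinned in, incubated overnight at 37 deg C.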
Giardia kill: Giardia lamblia killing; Giardia lamblia trophozoite viability; activity change, % at 7.66 µM, hits read low; actives 0.15% (n = 340,000); in the data active = activity change below about -80%; inconclusive = between about -30% and that limit;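 also: parasites exposed to compound for two days anaerobically before the ATP read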
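Luminescence from cellular ATP indicates surviving trophozoites (100 cells/well) following 48 hrs anaerobic compound treatment at 37 deg C; signal develops 15-30 min at room temperature.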
Vif-APOBEC3F blk: blocks the Vif interaction with APOBEC3F. HeLa A3F-eYFP + Vif (tagged APOBEC3F with the HIV-1 protein that degrades it), YFP fluorescence increase. Potency, µM (doses to about 46.1 µM). actives 0.2% (n = 390,000); also: nearly all actives have a fitted effect of over 65% in size
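HeLa cells stably expressing Vif plus C-terminally eYFP-tagged A3F were seeded, incubated overnight at 37 deg C, dosed with compound, incubated overnight again at 37 deg C. Yellow fluorescence (Ex 488/Em 500-530) reported blocked Vif-mediated A3F-eYFP degradation.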
SW480 rereplic: induces DNA re-replication in SW480 colon adenocarcinoma cells; SW480 DNA re-replication, Hoechst DNA content imaging, 48 h; Potency, µM (top dose mostly 46.1 µM), most hits filed as activators; actives 1.8% (n = 340,000); also: nearly all actives have a fitted effect of over 55% in size
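DNA re-replication was detected as more nuclei of elevated Hoechst intensity after 48 hr exposure to compound (23 nL pinned per well of 250 cells).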
MCF10A rereplic: induces DNA re-replication in MCF 10a normal breast cells; MCF 10A DNA re-replication, Hoechst nuclear intensity, 48 h; Potency, µM (top dose mostly 46.1 µM), actives largely listed as activators; actives 2.9% (n = 350,000); also: nearly all actives have a fitted effect of over 50% in size
Of the large screens only hits and unclear results are named; the others gave an inactive call. This is a sample that favours compounds with a hit; in the whole collection about 6.9% have one here. Unless noted, calls follow the shape of the dose curve; as a rule, active = well fitted curve in the direction sought with a large enough effect; inconclusive = small, poorly fitted or top-dose-only effect, or another doubt; inactive = no such curve, though single readings can be large; an effect the other way counts as inactive or inconclusive.

CC(=O)N1CCCc2cc(S(=O)(=O)N(C)CC(=O)Nc3ccc(Cl)cc3C)ccc21	none (no result: IL1B secr inh, Giardia kill, SW480 rereplic, MCF10A rereplic)
Cc1c(/C=N/NC(=O)c2ccc(O)cc2)c2ccccn2c1C(=O)c1ccc(F)cc1	IL1B secr inh inconclusive
Cc1ccc2nc(N3CCN(c4ccccc4F)CC3)c3nnnn3c2c1	none (no result: IL1B secr inh, Giardia kill, SW480 rereplic, MCF10A rereplic)
NC(=O)c1ccccc1OCC(=O)N1CCc2ccccc2C1	SW480 rereplic 10µM
CCOc1cc(CNCCSc2nnnn2-c2ccccc2)cc(Cl)c1OC	none (no result: IL1B secr inh, Giardia kill, SW480 rereplic, MCF10A rereplic)
O=C(Nc1ccc(Cl)cc1)C1CCN(S(=O)(=O)c2ccc(Br)s2)CC1	none (no result: IL1B secr inh, Giardia kill, SW480 rereplic, MCF10A rereplic)
CCN1CCN(c2oc(/C=C/c3ccccc3)nc2C#N)CC1	Vif-APOBEC3F blk inconclusive, SW480 rereplic inconclusive, MCF10A rereplic 23µM
COc1cccc(-n2nnnc2SCC(=O)N2CCCc3ccccc32)c1	SW480 rereplic 12µM, MCF10A rereplic inconclusive
CN(C)c1ccc(NC(=O)CN2C(=O)c3ccccc3Sc3ccc(C(=O)N4CCCC4)cc32)cc1	none (no result: IL1B secr inh, Giardia kill, SW480 rereplic, MCF10A rereplic)
COc1ccc(C2C=C3CNS(=O)(=O)C3CC2OC(=O)c2ccc(C(F)(F)F)cc2)cc1 (configuration not stated)	none (no result: IL1B secr inh, Vif-APOBEC3F blk, SW480 rereplic, MCF10A rereplic)
Cc1ccc(-c2nn(-c3ccccc3)c3[nH]c(=O)c(CNCc4ccccc4)cc23)cc1	IL1B secr inh -58
O=c1cc(N2CCCCC2)c(-c2ccccc2)nn1Cc1cccc(Cl)c1	MCF10A rereplic 21µM
C/C=C/c1ccc(OCCCCN2CCN(CC)CC2)c(OC)c1	SW480 rereplic 8.2µM
CCOc1ccccc1C1CC(=O)NC2=C1C(=O)CCC2 (configuration not stated)	Vif-APOBEC3G blk inconclusive, SW480 rereplic 18µM, MCF10A rereplic inconclusive
CN(Cc1cccc(F)c1)C(=O)c1ccc(S(=O)(=O)N2CCOCC2)cc1	none
NS(=O)(=O)c1ccc(NC(=S)N2CCN(c3ccc(Cl)c(Cl)c3)CC2)cc1	SW480 rereplic inconclusive, MCF10A rereplic inconclusive
O=C(CSc1ncc2c(n1)-c1ccccc1N(Cc1ccc(Cl)cc1)S2(=O)=O)c1ccccc1	none (no result: IL1B secr inh, Giardia kill, SW480 rereplic, MCF10A rereplic)
CN(C)c1nc(N/N=C/c2ccccc2O)nc(Nc2ccc(F)cc2)n1	SW480 rereplic 5.8µM, MCF10A rereplic 10µM
CCOc1ccc(NC(=O)C2CC3CCC2C3)cc1 (configuration not stated)	Vif-APOBEC3F blk inconclusive (no result: IL1B secr inh)
CCOc1ccccc1N(C(=O)c1snc(C(N)=O)c1N)C(CC)C(=O)NC1CCCC1 (configuration not stated)	none
COc1cc2c(cc1OC)C(C)N(C(=O)c1cccs1)CC2 (configuration not stated)	Vif-APOBEC3G blk inconclusive
O=C(Nc1ccc(F)cc1)c1cccc(N2C(=O)C3C4C=CC(C5CC45)C3C2=O)c1 (configuration not stated)	IL1B secr inh -75
CCc1cccc(NC(=O)C2CCN(S(=O)(=O)c3cccs3)CC2)c1	none
Cc1ccccc1C(=O)N1CCN(c2ccc(NC(=S)NC(=O)c3cccs3)cc2)CC1	IL1B secr inh inconclusive, SW480 rereplic inconclusive
CNC1C(O)C(OC2C(N)CC(N)C(OC3OC(CN)=CCC3N)C2O)OCC1(C)O (configuration not stated)	none (no result: IL1B secr inh, Vif-APOBEC3G blk, Giardia kill, Vif-APOBEC3F blk)
O=S(=O)(c1cccs1)N1CCN(c2ccnc3cc(Cl)ccc23)CC1	SW480 rereplic inconclusive, MCF10A rereplic inconclusive (no result: IL1B secr inh)
CCOc1ccc(C(=O)Nc2ccc3oc(-c4ccc(C)cc4C)nc3c2)cc1Br	none (no result: IL1B secr inh, Giardia kill, SW480 rereplic, MCF10A rereplic)
O=C(Nc1ccc(Br)cc1Br)C1CC(=O)N(Cc2ccccc2)C1 (configuration not stated)	IL1B secr inh -56
Cc1ccc(OCc2cc(C(=O)N(C)CCc3nc4ccccc4[nH]3)no2)cc1C	SW480 rereplic inconclusive, MCF10A rereplic 21µM
Cc1ccc2[nH]c(=O)c3cc(C(=O)NCC4CCCO4)sc3c2c1 (configuration not stated)	IL1B secr inh -81
Cn1nnc2c(N3CCN(Cc4ccccc4)CC3)ncnc21	none (no result: IL1B secr inh, Vif-APOBEC3G blk, Vif-APOBEC3F blk, SW480 rereplic, MCF10A rereplic)
C/C(=N\NC(=O)c1cccc(F)c1)c1ccc(Br)s1	SW480 rereplic 9.2µM, MCF10A rereplic inconclusive
O=[N+]([O-])c1ccc(N=Nc2c(Cl)cc(O)cc2Cl)cc1	IL1B secr inh inconclusive, Vif-APOBEC3G blk inconclusive, SW480 rereplic inconclusive, MCF10A rereplic inconclusive
COc1cccc(NC(=O)Cn2c(=O)n(CCCCC(=O)NCc3ccccc3Cl)c(=O)c3ccccc32)c1	none (no result: IL1B secr inh, Giardia kill, SW480 rereplic, MCF10A rereplic)
Cc1[nH]ccc(=O)c1OCc1ccccc1	SW480 rereplic inconclusive
O=c1oc(-c2cccs2)nc2sc3c(c12)CCCC3	SW480 rereplic inconclusive, MCF10A rereplic 18.4µM
CC(C)CSc1nnc(-c2ccccc2)c(-c2ccccc2)n1	none (no result: IL1B secr inh, Giardia kill, SW480 rereplic, MCF10A rereplic)
O=C(c1ccncc1)N(c1ccc2oc3c(c2c1)CCCC3)S(=O)(=O)c1ccc(F)cc1	IL1B secr inh -138, MCF10A rereplic inconclusive
CCOc1cc(/C=C/C(=O)c2ccc(C)cc2)ccc1OCC(=O)N(C)C	IL1B secr inh -105, SW480 rereplic inconclusive, MCF10A rereplic 23µM
COc1ccccc1NC(=O)c1ccccc1C(=O)Nc1ccccc1OC	IL1B secr inh -67
Cc1cc(C)n(-c2cc(C(C)(C)C)nc3c(-c4ccc(Cl)cc4)cnn23)n1	Vif-APOBEC3F blk inconclusive, SW480 rereplic inconclusive, MCF10A rereplic 23.1µM
CCOc1cc(CNc2ccc(Br)cc2)cc(Br)c1OCC(=O)NC(C)(C)C	none
Cc1nc2nc(NC(=O)c3ccc(C(C)(C)C)cc3)[nH]n2c(=O)c1C	none (no result: IL1B secr inh, Giardia kill, SW480 rereplic, MCF10A rereplic)
Cc1cc(C)nc(NCCCc2ccccc2)n1	none
COc1cc(OC)cc(-c2cc3ccc(OC)cc3cn2)c1	Giardia kill inconclusive, SW480 rereplic 15µM
Cc1ccc(/C=C/C(=O)c2c(C)nc3ccccn23)cc1	IL1B secr inh -95, SW480 rereplic inconclusive, MCF10A rereplic inconclusive
N/C(=N\O)c1ccc([N+](=O)[O-])s1	Giardia kill -88
CCCCOC(=O)/C=C/c1ccc(OC(=O)OC)c(OC(=O)OC)c1	SW480 rereplic inconclusive, MCF10A rereplic 14.6µM
COc1cc2c(cc1OC)C(C)N(C(=O)c1cc3ccccc3o1)CC2 (configuration not stated)	IL1B secr inh -59
COC(=O)Nc1nc(-c2ccccc2)c(C(=O)c2ccccc2)s1	SW480 rereplic 0.41µM, MCF10A rereplic 0.23µM
Clc1ccccc1Cn1nnc2c(Nc3ccccc3)ncnc21	MCF10A rereplic 13µM
COc1ccc(-c2nc(NCCCN(C)C)c3ccccc3n2)cc1	IL1B secr inh inconclusive, Giardia kill -99
O=c1[nH]c2ccccc2c(=O)c2ccccc12	none (no result: Giardia kill, SW480 rereplic, MCF10A rereplic)
CCOc1ccc(CN2CCN(C(=O)c3cccc(F)c3)CC2)cc1	IL1B secr inh -60

Source: PubChem BioAssay (National Center for Advancing Translational Sciences (NCATS))
